# “And” between values parts separate entries of the source, which are not always exact repeats. Equal values may be shown once. Inconclusive results are not listed. Where a call stands in place of a potency, no number is given. The source made the active and inactive calls. Calls follow the shape of the dose curve; as a rule, active = well fitted curve in the direction sought with a large enough effect; inconclusive = small, poorly fitted or top-dose-only effect, or another doubt; inactive = no such curve, though single readings can be large; an effect the other way counts as inactive or inconclusive.
# Legend:
# [1] = qHTS of pediatric cancer cell lines to identify multiple opportunities for drug repurposing: Primary screen for SK-N-MC cells (AID 1347093); also: potency is read from the fitted curve at half-maximal effect
# Procedure, shortened: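 Metabolically active cells were quantified by ATP-dependent luminescence (CellTiter-Glo, 15 min at room temperature) following 48 h treatment. Cells had been plated at 500-1,000 per well and settled for 5 h beforehand.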
# [2] = qHTS of pediatric cancer cell lines to identify multiple opportunities for drug repurposing: Primary screen for BT-37 cells (AID 1347094); also: potency is read from the fitted curve at half-maximal effect
# Procedure, shortened: (§1)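 Quantitative HTS format: each compound titrated (MIPE 11 points from 0.78 nM, NPC 8 points from 0.59 nM) onto cells plated 5 hours earlier. After 48 h at 37 degrees C, CellTiter-Glo luminescence was recorded.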
# [3] = qHTS of pediatric cancer cell lines to identify multiple opportunities for drug repurposing: Primary screen for NB-EBc1 cells (AID 1347095); also: potency is read from the fitted curve at half-maximal effect
# Procedure, shortened: as §1
# [4] = qHTS of pediatric cancer cell lines to identify multiple opportunities for drug repurposing: Primary screen for U-2 OS cells (AID 1347096); also: nearly all actives have a fitted effect of over 50% in size
# Procedure, shortened: (§2)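 Viability after 48 h compound treatment at 37C, 500-1,000 cells/well, read as ATP luminescence with CellTiter-Glo. Primary screens used 11-point (MIPE, 0.78 nM-46 µM) or 8-point (NPC, 0.59 nM-46 µM) final concentrations; follow-up screens used 11-point dilutions.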
# [5] = qHTS of pediatric cancer cell lines to identify multiple opportunities for drug repurposing: Primary screen for Saos-2 cells (AID 1347097); also: nearly all actives have a fitted effect of over 40% in size; also: potency is read from the fitted curve at half-maximal effect
# Procedure, shortened: as §1
# [6] = qHTS of pediatric cancer cell lines to identify multiple opportunities for drug repurposing: Primary screen for SK-N-SH cells (AID 1347098); also: nearly all actives have a fitted effect of over 65% in size; also: potency is read from the fitted curve at half-maximal effect
# Procedure, shortened: (§3)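 Cells (500-1,000/well) rested 5 h, then received compounds for 48 h; metabolically active cells were measured by CellTiter-Glo luminescence. Final concentrations spanned up to 46 µM (MIPE, 11-point) or 0.59 nM-46 µM (NPC, 8-point) in primary screens, 11-point in follow-ups.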
# [7] = qHTS of pediatric cancer cell lines to identify multiple opportunities for drug repurposing: Primary screen for NB1643 cells (AID 1347099); also: nearly all actives have a fitted effect of over 50% in size; also: potency is read from the fitted curve at half-maximal effect
# Procedure, shortened: as §1
# [8] = qHTS of pediatric cancer cell lines to identify multiple opportunities for drug repurposing: Primary screen for LAN-5 cells (AID 1347100); also: potency is read from the fitted curve at half-maximal effect
# Procedure, shortened: as §2
# [9] = qHTS of pediatric cancer cell lines to identify multiple opportunities for drug repurposing: Primary screen for BT-12 cells (AID 1347101); also: nearly all actives have a fitted effect of over 25% in size; also: potency is read from the fitted curve at half-maximal effect
# Procedure, shortened: as §3
# [10] = qHTS of pediatric cancer cell lines to identify multiple opportunities for drug repurposing: Primary screen for Rh18 cells (AID 1347102); also: nearly all actives have a fitted effect of over 65% in size; also: potency is read from the fitted curve at half-maximal effect
# Procedure, shortened: as §2
# [11] = qHTS of pediatric cancer cell lines to identify multiple opportunities for drug repurposing: Primary screen for OHS-50 cells (AID 1347103); also: nearly all actives have a fitted effect of over 40% in size; also: potency is read from the fitted curve at half-maximal effect
# Procedure, shortened: as §3
# [12] = qHTS of pediatric cancer cell lines to identify multiple opportunities for drug repurposing: Primary screen for MG 63 (6-TG R) cells (AID 1347105); also: nearly all actives have a fitted effect of over 50% in size; also: potency is read from the fitted curve at half-maximal effect
# Procedure, shortened: as §1
# [13] = qHTS of pediatric cancer cell lines to identify multiple opportunities for drug repurposing: Primary screen for control Hh wild type fibroblast cells (AID 1347106);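 also: series mostly up to about 46 µM; a drop in luminescence marks cytotoxicity and a rise apparent proliferation; nearly all actives have a fitted effect of over 55% in size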
# Procedure, shortened: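 Cells (500-1,000/well) in growth media were settled 5 h at 37 degrees C, then given compounds for 48 h. Viability was read as CellTiter-Glo luminescence. Primary runs used MIPE at 11 points (0.78 nM-46 µM) and NPC at 8 points (0.59 nM-46 µM); follow-ups used 11 points.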
# [14] = qHTS of pediatric cancer cell lines to identify multiple opportunities for drug repurposing: Primary screen for RD cells (AID 1347104); also: nearly all actives have a fitted effect of over 55% in size; also: potency is read from the fitted curve at half-maximal effect
# Procedure, shortened: as §1
# [15] = qHTS of pediatric cancer cell lines to identify multiple opportunities for drug repurposing: Primary screen for Rh30 cells (AID 1347107); also: series mostly up to about 46 µM; nearly all actives have a fitted effect of over 75% in size
# Procedure, shortened: as §2
# [16] = qHTS of pediatric cancer cell lines to identify multiple opportunities for drug repurposing: Primary screen for Rh41 cells (AID 1347108); also: nearly all actives have a fitted effect of over 70% in size; also: potency is read from the fitted curve at half-maximal effect
# Procedure, shortened: as §1
# [17] = qHTS of pediatric cancer cell lines to identify multiple opportunities for drug repurposing: Confirmatory screen for BT-12 cells (AID 1347112); also: nearly all actives have a fitted effect of over 55% in size; also: potency is read from the fitted curve at half-maximal effect
# Procedure, shortened: as §2
# [18] = qHTS of pediatric cancer cell lines to identify multiple opportunities for drug repurposing: Confirmatory screen for LAN-5 cells (AID 1347113); also: nearly all actives have a fitted effect of over 65% in size; also: potency is read from the fitted curve at half-maximal effect
# Procedure, shortened: as §2
# [19] = qHTS of pediatric cancer cell lines to identify multiple opportunities for drug repurposing: Confirmatory screen for A673 cells (AID 1347110);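 also: potency is read from the fitted curve at half-maximal effect; cells exposed to compound for 48 h before the viability read; nearly all actives have a fitted effect of over 65% in size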
# Procedure, shortened: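 Cells plated at 500-1,000/well were treated five hours later with multi-point dilutions up to 46 µM final. After two days, CellTiter-Glo was added and luminescence read.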
# [20] = qHTS of pediatric cancer cell lines to identify multiple opportunities for drug repurposing: Confirmatory screen for NB1643 cells (AID 1347109); also: potency is read from the fitted curve at half-maximal effect; nearly all actives have a fitted effect of over 45% in size
# Procedure, shortened: as §2
Compound,Potency [1],Potency [2],Potency [3],Potency [4],Potency [5],Potency [6],Potency [7],Potency [8],Potency [9],Potency [10],Potency [11],Potency [12],Potency [13],Potency [14],Potency [15],Potency [16],Potency [17],Potency [18],Potency [19],Potency [20]
COc1cc2c(cc1OC)CN(CCc1ccc(NC(=O)c3cccc4c(=O)c5cccc(OC)c5[nH]c34)cc1)CC2,10.5 µM (active),inactive,inactive,inactive,inactive,12100 nM (active),7430 nM (active),inactive,inactive,inactive,inactive,inactive,inactive,–,–,–,–,–,–,–
CCCc1nc2c(C)cc(-c3nc4ccccc4n3C)cc2n1Cc1ccc(-c2ccccc2C(=O)O)cc1,16.6 µM (active),inactive,inactive,inactive,inactive,inactive,inactive,inactive,inactive,inactive,inactive,inactive,inactive,inactive,inactive,inactive,–,–,–,–
NCCc1ccc(O)c(O)c1,18.7 µM (active) and 7.5 µM (active),inactive,inactive,inactive,inactive,inactive,inactive,inactive,inactive,inactive,inactive,inactive,inactive,inactive,inactive,inactive,–,–,–,–
Cc1cnc(NC(=O)C2=C(O)c3ccccc3S(=O)(=O)N2C)s1,inactive,inactive,inactive,inactive,inactive,inactive,inactive,inactive,inactive,inactive,inactive,inactive,inactive,inactive,inactive,inactive,–,–,–,–
Nc1ccc(S(=O)(=O)Nc2ccnn2-c2ccccc2)cc1,inactive,inactive,inactive,inactive,inactive,inactive,inactive,inactive,inactive,inactive,inactive,inactive,inactive,inactive,inactive,inactive,–,–,–,–
NC(=O)c1ccc(I)c([N+](=O)[O-])c1,3.72 µM (active),inactive,inactive,inactive,inactive,inactive,inactive,inactive,inactive,inactive,inactive,inactive,–,inactive,inactive,–,inactive,inactive,–,–
CCc1ccc(CCOc2ccc(CC3SC(=O)NC3=O)cc2)nc1 (stereo unspecified),inactive,inactive,inactive,inactive,inactive,inactive,inactive,inactive,inactive,inactive,inactive,inactive,inactive,inactive,inactive,–,–,–,–,–
CC(=O)Oc1ccccc1C(=O)O,inactive,inactive,inactive,inactive,inactive,inactive,inactive,inactive,inactive,inactive,inactive,inactive,inactive,inactive,–,–,–,–,–,–
COc1ccccc1[C@H](c1cccc2ccccc12)[C@@](C)(C#N)C(=O)N1CCC(c2cccc(C(F)(F)F)c2)CC1,1.18 µM (active),17200 nM (active),6620 nM (active),–,–,19200 nM (active),–,–,–,–,1090 nM (active),–,inactive,–,inactive,–,–,–,–,–
CCC(C)N(C)C(=O)c1cc2ccccc2c(-c2ccccc2Cl)n1 (stereo unspecified),inactive,inactive,inactive,inactive,–,–,–,inactive,–,inactive,–,inactive,inactive,inactive,inactive,–,–,–,–,–
COc1ccc(-c2ccc3c(N4CCOC[C@H]4C)nc(N4CCOC[C@H]4C)nc3n2)cc1CO,0.0047 µM (active),54.4 nM (active),33.2 nM (active),–,469 nM (active),inactive,–,–,–,132 nM (active),54.4 nM (active),18.7 nM (active),–,37.2 nM (active),inactive,–,–,293 nM (active),117 nM (active),–
COc1ccc(-c2ccc3c(N4CCOCC4)nc(N4C[C@@H](C)O[C@@H](C)C4)nc3n2)cc1CO,0.0935 µM (active),1370 nM (active),1480 nM (active),–,–,–,inactive,–,–,–,217 nM (active),187 nM (active),–,–,inactive,–,5220 nM (active),–,293 nM (active),–
CN(C(=O)c1ccc(F)cc1C(F)(F)F)C1CCN(c2nnc(-c3ccnn3C)c3ccccc23)CC1,0.332 µM (active),inactive,inactive,inactive,–,–,4180 nM (active),inactive,21700 nM (active),inactive,24300 nM (active),–,inactive,–,–,–,–,–,–,–
CCN(CC)CCCC(C)Nc1nc(C)cc(Nc2ccc3nc(C)cc(N)c3c2)n1 (stereo unspecified),inactive,inactive,inactive,inactive,–,inactive,inactive,inactive,inactive,inactive,–,inactive,inactive,inactive,inactive,inactive,–,–,–,–
CCOc1cc(N2CCC(O)CC2)ccc1Nc1ncc2c(n1)N(C)c1ccccc1C(=O)N2C,0.332 µM (active),54.4 nM (active),833 nM (active),–,118 nM (active),4290 nM (active),–,93.5 nM (active),86.3 nM (active),–,43.2 nM (active),3720 nM (active),inactive,148 nM (active),–,2960 nM (active),–,–,46.5 nM (active),16500 nM (active)
COc1cc(F)c(F)c(Nc2ccc(I)cc2F)c1NS(=O)(=O)C1(C[C@H](O)CO)CC1,16.6 µM (active),inactive,inactive,–,–,–,inactive,inactive,–,inactive,–,inactive,inactive,–,–,–,–,–,–,–

# Source: PubChem BioAssay (NCATS)
